Consider 40 compounds from the supplement of paper PMC11383364.

± gives the standard deviation of the averaged measurements.

This assay relates to SUM149. Nature of the assay: percent difference in area under dose-response curve of relative cell number, RPMI vs HPLM; higher = drug relatively more effective in HPLM than RPMI (negative = less effective in HPLM). The settings on record: treatment time: 72 h; dose range: 10-point, 1 nM to 20 µM; media compared: RPMI vs HPLM. The procedure:
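SUM149 triple-negative breast cancer cells, 500 cells/well in 384-well plates, were grown in RPMI or human plasma-like medium (HPLM) with 5% dialyzed FBS. They were pin-transferred with an anticancer plus metabolic-inhibitor library in 10-point dose series (20 µM to 1 nM). After 72 h, cells were fixed, stained with bisbenzimide and counted by Acumen plate cytometry. The AUC of relative survival vs dose was computed per medium, and the percent difference in AUC between RPMI and HPLM is reported.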
Turning to `CC1=CC(=O)c2ccccc2C1=O` [Menadione], the “percent difference in area under dose-response curve” value (from here on “percent difference in area”) was -3.63%. Consider `CC(C)Oc1ccc(C(=O)N[C@H](CNC(=O)CN(C)C)Cc2ccc(-c3cn4cccc([C@H](C)O)c4n3)cc2)cc1Cl`, for which the “percent difference in area” value is -23.9%. The same measure for `COc1cc2nccc(Oc3ccc(NC(=O)NC4CC4)c(Cl)c3)c2cc1C(N)=O`: 5.17%. The same measure for `O=C(NOCC1CC1)c1ccc(F)c(F)c1Nc1ccc(I)cc1Cl`: 4.08%.

Take `Cc1ccc(-c2cc(C(F)(F)F)nn2-c2ccc(S(N)(=O)=O)cc2)cc1` [Celecoxib]: the “percent difference in area” value is 1.54 ± 3%. The same measure for `O=c1[nH]c(=O)n(C2CCCO2)cc1F` (stereo not given) [Ftorafur]: -2.37%; for `O=C(Nc1cccnc1)N1CCC(Cc2cccc(Oc3ccc(C(F)(F)F)cn3)c2)CC1`: -4.77%. The figure for `Cc1cc2c(F)c(Oc3ncnn4cc(OC[C@@H](C)O)c(C)c34)ccc2[nH]1` [Brivanib] is -2.59%; for `C#Cc1cccc(Nc2ncnc3cc(OCCOC)c(OCCO)cc23)c1` it is -0.553%. The same measure for `CC(C)C[C@@H](C(=O)N[C@H](C(=O)OC1CCCC1)c1ccccc1)[C@H](O)C(=O)NO`: -3.27%; for `C[C@@H](Oc1cc(-n2cnc3ccc(CN4CCN(C)CC4)cc32)sc1C(N)=O)c1ccccc1C(F)(F)F`: -20.5%; for `Cn1cncc1[C@@](N)(c1ccc(Cl)cc1)c1ccc2c(c1)c(-c1cccc(Cl)c1)cc(=O)n2C` [Tipifarnib]: -21.7%. Consider `Oc1ccc(/C=C/c2cc(O)cc(O)c2)cc1` [Resveratrol], for which the “percent difference in area” value was -1.11%. The figure for `O=C1c2c(O)ccc(O)c2C(=O)c2c(NCCNCCO)ccc(NCCNCCO)c21` [Mitoxantrone_HCl] is -32.7%; for `COc1cccc2c1C(=O)c1c(O)c3c(c(O)c1C2=O)C[C@@](O)(C(=O)CO)C[C@@H]3O[C@H]1C[C@H](N)[C@@H](O)[C@H](C)O1` [Epirubicin_HCl] it is -23.5%. Regarding `Cc1ccc(NC(=O)c2cccc(C(C)(C)C#N)c2)cc1Nc1ccc2ncn(C)c(=O)c2c1`, the “percent difference in area” value is -22.2%. Consider `S=C(NCc1ccc2c(c1)OCO2)N1CCN(c2ncnc3c2oc2ccccc23)CC1` [Amuvatinib], for which the “percent difference in area” value came to 1.06%. The figure for `NC(=O)Nc1cc(-c2cccc(F)c2)sc1C(=O)N[C@H]1CCCNC1` is -2.68%; for `NC(=O)c1[nH]nc([C@@H]2O[C@H](CO)[C@@H](O)[C@H]2O)c1O` [Pyrazofurin] it is 5.89%; for `CCC1=C[C@@H]2CN(C1)Cc1c([nH]c3ccccc13)[C@@](C(=O)OC)(c1cc3c(cc1OC)N(C)[C@H]1[C@@](O)(C(=O)OC)[C@H](OC(C)=O)[C@]4(CC)C=CCN5CC[C@]31[C@@H]54)C2` [Vinorelbine_Tartrate] it is -41%.

Regarding `C=CS(=O)(=O)NC1CCN(C(=O)CNc2cc(I)c(Cl)cc2OC)CC1` [KRas_G12C_inhibitor_9], the “percent difference in area” value was -1.74%. The figure for `Cc1nc2c(-c3cnc(N)nc3)nc(N3CCOCC3)nc2n1C(C)C` is -7.54%; for `CNC(=O)c1cc(Oc2ccc(NC(=O)Nc3ccc(Cl)c(C(F)(F)F)c3)c(F)c2)ccn1` [Regorafenib] it is -5.08%. The same measure for `CN(C)C/C=C/C(=O)Nc1cc2c(Nc3ccc(F)c(Cl)c3)ncnc2cc1O[C@H]1CCOC1` [Afatinib]: 2.93%; for `c1ccc2c(CCNc3ccc(Nc4ccncc4)cc3)c[nH]c2c1`: -22.6%. For the compound `C=CCN(C)CCCCCCOc1ccc(C(=O)c2ccc(Br)cc2)c(F)c1`, the “percent difference in area” value is -0.097%.

On to `CC1(C)C=C(CN2C/C(=C\c3ccc(F)cc3)C(=O)/C(=C/c3ccc(F)cc3)C2)C(C)(C)N1O`, for which the “percent difference in area” value was 2.04%. The figure for `CN(C)CCOc1ccc(-c2nc(-c3ccncc3)c(-c3ccc4c(c3)CC/C4=N\O)[nH]2)cc1` is -4.32%; for `O=C(Nc1ccc(OC(F)(F)F)cc1)c1sccc1NCc1ccnc2ccccc12` it is 6.56%.

For the compound `CCN(CC)C(=S)SSC(=S)N(CC)CC` [Disulfiram], the “percent difference in area” value was -27.1 ± 6.8%.

As for `Cc1ccc(S(=O)(=O)/C=C/C#N)cc1`, the “percent difference in area” value turned out to be 0.814%. The figure for `O=C(c1ccc(OCCN2CCCCC2)cc1)c1c(-c2ccc(O)cc2)sc2cc(O)ccc12` [Evista] is 2.48%; for `S=c1[nH]cnc2nc[nH]c12` [Mercaptopurine] it is -43.4%.

As to `COc1cc2/c(=N/c3ccc(Br)cc3F)nc[nH]c2cc1OCC1CCN(C)CC1` [Vandetanib], the “percent difference in area” value was -3.62%. The same measure for `CCOc1ccn(-c2ccc(F)cc2)c(=O)c1C(=O)Nc1ccc(Oc2ccnc(N)c2Cl)c(F)c1`: -1.99%. The figure for `O=C(Cc1ccc(-c2ccc(OCCN3CCOCC3)cc2)cn1)NCc1ccccc1` is -13.1%; for `CCOC(=O)c1cnc2ccc(-c3cncc(NS(=O)(=O)c4ccccc4)c3)cn12` it is -8.07%. The same measure for `Oc1ccc(Nc2nc(-c3ccc(Cl)cc3)cs2)cc1`: 6.02%; for `Cc1ccc(C(=O)Nc2ccc(CN3CCN(C)CC3)c(C(F)(F)F)c2)cc1C#Cc1cnc2cccnn12` [Ponatinib]: 16.9%; for `COCC[n+]1c2c(n(Cc3cnccn3)c1C)C(=O)c1ccccc1C2=O`: 15.7%.
